Experimental data published in PubChem BioAssay (NCI).
This is part of a sample that, as a whole, favours compounds with a hit. Of some 83,000 tested, about 20% had one in any assay.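 Note: values are percent growth. 100 is the growth of untreated cells, values between 100 and 0 indicate rising inhibition; between -100 and 0 indicates cell death.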 A number with no mark means an inactive call. Calls of active or inactive are those of the source. Rule for the calls: active = growth percent below 10; inactive = the rest.

Tests used:
Assay in all cases: NCI-60 one-dose screen, 48 h (100 = growth as untreated, 0 = no growth, -100 = all killed)
Settings in all cases: 10 µM unless noted
NCI-H23 lung = tested on: NCI-H23 lung
NCI-H226 lung = tested on: NCI-H226 lung
NCI-H322M lung = tested on: NCI-H322M lung
HOP-62 NSCLC = tested on: HOP-62 NSCLC
NCI-H460 lung = tested on: NCI-H460 lung
HOP-92 NSCLC = tested on: HOP-92 NSCLC
NCI-H522 lung = tested on: NCI-H522 lung
A549/ATCC NSCLC = tested on: A549/ATCC NSCLC
786-0 renal = tested on: 786-0 renal
COLO 205 colon = tested on: COLO 205 colon
DU-145 prostate = tested on: DU-145 prostate
K-562 leukemia = tested on: K-562 leukemia
MALME-3M melanoma = tested on: MALME-3M melanoma
MDA-MB-231 breast = tested on: MDA-MB-231 breast
RXF 393 renal = tested on: RXF 393 renal
SF-268 CNS = tested on: SF-268 CNS
SF-295 CNS = tested on: SF-295 CNS
SF-539 CNS = tested on: SF-539 CNS
UACC-257 melanoma = tested on: UACC-257 melanoma
M14 melanoma = tested on: M14 melanoma

Structure (SMILES) | growth (NCI-H23 lung) | growth (NCI-H226 lung) | growth (NCI-H322M lung) | growth (HOP-62 NSCLC) | growth (NCI-H460 lung) | growth (HOP-92 NSCLC) | growth (NCI-H522 lung) | growth (A549/ATCC NSCLC) | growth (786-0 renal) | growth (COLO 205 colon) | growth (DU-145 prostate) | growth (K-562 leukemia) | growth (MALME-3M melanoma) | growth (MDA-MB-231 breast) | growth (RXF 393 renal) | growth (SF-268 CNS) | growth (SF-295 CNS) | growth (SF-539 CNS) | growth (UACC-257 melanoma) | growth (M14 melanoma)
COc1ccc(C(=O)c2sc3nc(C)cc(C)c3c2N)cc1OC | 74.3% | 89.8% | 87.9% | 53.4% | 67.6% | 89.7% | -13.1% (active) | 60% | 99.5% | 102% | 90.7% | 92.6% | 83.3% | 56.3% | 93.9% | 60.1% | 89.8% | 92.2% | 95.1% | 105%
COc1cccc(-c2nc3sccn3c2-c2ccnc(NCCCNS(=O)(=O)c3cccc(Cl)c3)c2)c1 | 39% | 33.8% | 77.4% | 65% | 64.8% | 48.8% | 43.7% | 35.8% | 63.9% | 39.8% | 46.4% | 22.2% | 60% | 71.9% | 71.9% | 52.2% | 21.2% | 86.2% | 55.2% | 30.8%
C=CC(=O)Nc1cccc(-c2nc(SC)nc(Nc3cccc(OC)c3)c2C#N)c1 | 81% | 70.9% | 94.5% | 85.5% | 86% | 29.5% | 58.7% | 57.3% | 62.7% | 93.3% | 54.6% | 54.6% | 77.6% | 71.4% | 36.9% | 57.1% | 77.8% | 71.3% | 82.3% | 60.6%
Cc1ccc(O)c(N2C(=NCc3ccco3)NS(=O)(=O)c3cnccc32)c1 | 95.2% | 101% | 114% | 100% | 104% | 27.7% | 93.3% | 83.7% | 105% | 125% | 118% | 71.4% | 107% | 111% | 57.9% | 100% | 0.898% (active) | 97.9% | 124% | 98.4%
O=c1cc(CSc2nnc(SCc3cc(=O)oc4c3ccc3ccccc34)o2)c2ccc3ccccc3c2o1 | 89.9% | 83.6% | 93.3% | 99.2% | 104% | 97.6% | 70.1% | 89.3% | 109% | 106% | 109% | 97.7% | 102% | 95.8% | 119% | 96.7% | 96.1% | 101% | 93.6% | 103%
CCOC(=O)c1csc(NC(=O)COc2cccc(/C=C3\CSc4ccccc4C3=O)c2)n1 | 9.12% (active) | 98.1% | 97.1% | 80.1% | 98.4% | -79.1% (active) | -39.2% (active) | 97.2% | 87.1% | 87.9% | 87.1% | -64.3% (active) | -52.6% (active) | 59.2% | 64.9% | -37.2% (active) | 93.7% | -89.1% (active) | 84.5% | -58.5% (active)
Cc1oc(-c2ccc(Cl)cc2Cl)cc1C(=O)Nc1nccs1 | 87.4% | 62.6% | 91.1% | 85.4% | 60.7% | 110% | 89.7% | 51.8% | 90.7% | 87.9% | 104% | 95.1% | 85.1% | 83.2% | 88.2% | 100% | 87% | 95.9% | 114% | 99.5%
O=C(O)c1ccc(NC(=O)c2ccc(-c3cccc([N+](=O)[O-])c3)o2)cc1 | 91.8% | 89.3% | 95% | 103% | 102% | 98.6% | 94.5% | 101% | 105% | 107% | 105% | 107% | 86.4% | 96.1% | 113% | 98.5% | 98.8% | 99.4% | 105% | 107%
Nc1n[nH]c2ccc([C@@H]3Nc4ccc5cn[nH]c5c4[C@H]4C5CCC(C5)[C@@H]34)cc12 (stereo not given in full) | 43.5% | 37.9% | 47.2% | 48.3% | 1.13% (active) | 104% | 27.1% | 24.4% | 38.4% | -9.43% (active) | 18.3% | 10.8% | 51.7% | 50.8% | -1.15% (active) | 42% | 13.2% | -19.6% (active) | 72.6% | 10.7%
O=C(N=Nc1c(O)[nH]c2ccccc12)c1cc(-c2ccccc2)on1 | 95.8% | 96.8% | 111% | 102% | 102% | 96.2% | 90.7% | 107% | 104% | 122% | 113% | 104% | 100% | 93.1% | 118% | 101% | 98.2% | 97.4% | 106% | 104%
CC(=O)O[C@H]1CC[C@]2(C)[C@H]3CC=C4[C@@H]5CC(C)(C)CC[C@]5(C(=O)NCCNCCN)CC[C@@]4(C)[C@]3(C)CC[C@H]2C1(C)C | 70.1% | 73.5% | 67.3% | -86.7% (active) | -69.8% (active) | -45.3% (active) | -86.9% (active) | -71.1% (active) | -95.3% (active) | -92.7% (active) | -45.3% (active) | -47.2% (active) | -71.2% (active) | -66.5% (active) | 44.9% | 74.3% | 92.8% | 70.3% | -42.3% (active) | -81.4% (active)
O=C(NCCN1CCOCC1)Nc1ccc(-c2cc3c(Nc4ccc(Oc5cccc(C(F)(F)F)c5)c(Cl)c4)ncnc3s2)cc1 | 27.4% | 26.3% | 18.7% | -26% (active) | -39.8% (active) | 16.4% | 27.3% | 4.01% (active) | -43% (active) | -56.7% (active) | 44.7% | -29.5% (active) | -57.5% (active) | 12% | -19.5% (active) | 29.3% | -58.5% (active) | -13.5% (active) | 26.4% | -50.5% (active)
CC(=O)c1nc2ccccc2n1CC(=O)c1cccc(Cl)c1 | 36.6% | 105% | 48.2% | 55.8% | 4.22% (active) | 75.6% | -16% (active) | 15.2% | 35.8% | 117% | 5.27% (active) | -0.209% (active) | 90.6% | 28.1% | 2% (active) | 13.2% | 8.35% (active) | -31.3% (active) | 36.5% | 16.6%
COc1ccc2c(c1)O/C(=C\c1cccc(OCC(=O)Nc3nc4c(s3)CCCC4)c1)C2=O | 37.8% | 86.9% | 95.4% | 103% | 115% | -23.4% (active) | -91.4% (active) | 94.6% | 89.9% | 113% | 42.8% | 24.5% | 109% | 65.9% | -15.4% (active) | 89.4% | 75.8% | 87.8% | 95.1% | 90.9%
C#Cc1cccc(NC(=O)c2ccccc2NC(=O)CCl)c1 | 64.4% [8.25 µM] | 50.1% [8.25 µM] | 99.3% [8.25 µM] | 75.8% [8.25 µM] | 98.3% [8.25 µM] | 77.4% [8.25 µM] | 10.6% [8.25 µM] | 92.7% [8.25 µM] | 87.5% [8.25 µM] | 114% [8.25 µM] | 96.2% [8.25 µM] | 68.2% [8.25 µM] | 105% [8.25 µM] | 111% [8.25 µM] | 96.7% [8.25 µM] | 68% [8.25 µM] | 103% [8.25 µM] | 93.4% [8.25 µM] | 98.4% [8.25 µM] | 83.3% [8.25 µM]
